The results in this text go back to PubChem BioAssay AID686978 (National Center for Advancing Translational Sciences (NCATS), 2013).

In all, about 420,000 compounds went through this assay and about 64,000 (15%) were called active. About 27% were inconclusive and are not listed. These entries were drawn from the full list. Unmarked numbers belong to inactive results. Calls follow the shape of the dose curve; as a rule, active = well fitted inhibition curve with a large enough effect; inconclusive = small, poorly fitted or top-dose-only effect; inactive = flat fitted curve, though single readings scatter.
% is scaled to controls: 0 for no effect and ±100 for the full control effect; potency is read from the fitted curve at half-maximal effect.

A short description of the experiment: qHTS for Inhibitors of human tyrosyl-DNA phosphodiesterase 1 (TDP1): qHTS in cells in absence of CPT. Also: nearly all actives have a fitted effect of over 55% in size. Particulars: DT40 Tdp1-/- hTDP1 cells, no CPT, ATP luminescence, 48 h; activity change, negative = growth inhibition: at 46.2 µM (top of the series). In short, it runs like this: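 Stably hTDP1-transfected Tdp1-null chicken DT40 cells were treated with library compounds minus camptothecin and grown for at least 48 hr at 37 °C, after which cellular ATP was quantified by luminescence.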
In the case of `COc1cccc(NC(=O)c2ccc(Cn3cc([N+](=O)[O-])cn3)o2)c1`, the “activity change, negative = growth inhibition” value is -26.5%. As for `O=C1CC(c2ccccc2)CC(O)=C1C=NCCN1CCOCC1` (stereo unspecified), the “activity change, negative = growth inhibition” value was -12.5%. In the case of `O=C(NC1CC(=O)N(c2ccccc2)C1)c1ccco1` (stereo unspecified), the “activity change, negative = growth inhibition” value was 2.8%. Turning to `CC(C)Cc1cc(C(=O)NCCc2ccccc2)no1`, the “activity change, negative = growth inhibition” value was -11.1%. For the compound `COc1ccc(C)cc1N1C(=O)[C@@H]2C[C@H]1CN2Cc1cccc(OC)c1O`, the “activity change, negative = growth inhibition” value was -29.5%. Regarding `COCCOC(=O)C1=C(C)NC(=O)CC1c1cc2c(cc1Br)OCO2` (stereo unspecified), the “activity change, negative = growth inhibition” value is -12.9%. For the compound `COc1ccc(C(=O)NC(=S)Nc2ccc(Cl)cn2)cc1OC`, the “activity change, negative = growth inhibition” value is -0.228%. For the compound `COc1ccc(OC)c(NC(=O)CCN2CCC(C)CC2)c1`, the “activity change, negative = growth inhibition” value was -7.7%. On the same count and under the same terms, the figure for `O=C(CC(NS(=O)(=O)c1ccc(Cl)cc1)c1ccco1)NC1CCCC1` (stereo unspecified) is -3.48%; for `COC(=O)c1ccccc1NC(=O)c1ccccc1NS(C)(=O)=O` it is -25.9%. Take `O=C(Nc1nc(-c2ccc3c(c2)OCO3)cs1)c1ccncc1`: the Potency is 13 µM (active). Take `CCOc1ccccc1CNC(=O)c1cnc2c(-c3ccc(OCC)c(OCC)c3)c(C)nn2c1C`: the Potency is 11.6 µM (active). On to `O=C(NNC1=C(C(=O)C(F)(F)F)CCC1)c1ccncc1`, for which the Potency is 1.64 µM (active). As for `O=C1C(C=NCC2CCCO2)=C(O)c2ccccc21` (stereo unspecified), the “activity change, negative = growth inhibition” value is -16.7%.

With `O=C(CN1CCN(c2ccc(O)cc2)CC1)Nc1ccc(-c2ccccc2)cc1`, the “activity change, negative = growth inhibition” value is -44.9%. Still for that read-out and setting: the result for `CCOC(=O)C1=CN(Cc2ccc(Br)cc2)S(=O)(=O)N(C)C1C` (stereo unspecified) reads -29.2%. The same measure, in the same setting: the figure for `CCS(=O)(=O)n1nc(-c2ccccc2)nc1SCc1ccccc1` is -12.3%. `CCn1nccc1C(=O)Nc1ccc(S(=O)(=O)NC23CC4CC(CC(C4)C2)C3)cc1`: the Potency is 16.4 µM (active). Regarding `Cc1nn2c(NCCN(C)C)c3c(nc2c1-c1ccccc1)CCC3`, the Potency is 25.9 µM (active). Regarding `COC(=O)[C@H]1Cc2cnoc2C[C@]1(C)C(=O)O`, the “activity change, negative = growth inhibition” value is 2.02%. As for `Cc1ccc(S(=O)(=O)N(C)C)cc1NC(=O)COC(=O)C1COc2ccccc2O1` (stereo unspecified), the “activity change, negative = growth inhibition” value was 0.485%. Turning to `Cc1nn(Cc2ccccc2)c(C)c1C(=O)NCCCN1CCCC1=O`, the “activity change, negative = growth inhibition” value is 20%. `CCOC(=O)C(C)n1nc(-c2ccccc2)c2ccccc2c1=O` (stereo unspecified): the Potency was 14.6 µM (active).

In the case of `Cc1ccccc1NC(=O)Cn1c(=O)n(Cc2ccco2)c(=O)c2ccc(C(=O)NC3CCCC3)cc21`, the “activity change, negative = growth inhibition” value was -16.3%. For `Cc1cc(N2CCN(C)CC2)nc2ccc(NC(=S)N3CCOCC3)cc12`, the “activity change, negative = growth inhibition” value was -13.7%.

As to `COc1ccc(N2CCN(CCNC(=O)Nc3cc(Cl)ccc3Cl)CC2)cc1`, the “activity change, negative = growth inhibition” value was -3.29%. For the compound `COc1ccc(-c2cc(C(=O)N(C)CC(=O)Nc3ccccc3Cl)c3ccccc3n2)cc1OC`, the Potency is 9.2 µM (active). Turning to `CCc1ccc(CN(C)C(C)C(=O)Nc2ccc(S(=O)(=O)N3CCCC3)cc2)cc1` (stereo unspecified), the Potency was 16.4 µM (active).

Consider `Cc1ccc(C2c3[nH]c4ccccc4c3CCN2C(=O)c2cccc(C)c2)cc1` (stereo unspecified), for which the Potency was 18.4 µM (active). As to `CCOc1ccccc1-c1cc(C(=O)N2CCOCC2)c2ccccc2n1`, the “activity change, negative = growth inhibition” value was 3.51%. Take `CC12CN3CCN(CC(C3)/C1=N\NC(=O)c1ccccc1N)C2`: the “activity change, negative = growth inhibition” value is 2.03%. Take `COCCCNC(=O)C1CCN(c2ccc(N3CCOCC3)nn2)CC1`: the “activity change, negative = growth inhibition” value is 0.0826%. With `CC(=O)c1cnc(SCC(=O)O)nc1C`, the “activity change, negative = growth inhibition” value is -22.3%. For `Cn1nnnc1NCc1ccc(Cl)c(Cl)c1`, the “activity change, negative = growth inhibition” value is -15%. Consider `O=C(O)C1CCCN1c1nc(Cl)ccc1[N+](=O)[O-]` (stereo unspecified), for which the “activity change, negative = growth inhibition” value was -3.67%. Regarding `O=C(N/C(=C\c1ccc([N+](=O)[O-])cc1)C(=O)N1CCCCC1)c1ccco1`, the “activity change, negative = growth inhibition” value was -17.8%. For the compound `Cc1c(NC(=O)/C=C/C(=O)O)cccc1[N+](=O)[O-]`, the “activity change, negative = growth inhibition” value was 5.13%. On to `CC1(C)CC(=O)c2cc(OCC(=O)NCC3CCCO3)ccc2O1` (stereo unspecified), for which the “activity change, negative = growth inhibition” value is -13.3%. For the compound `CN(CC(=O)Nc1c(Cl)cccc1Cl)C(=O)CNC(=O)C1CCCCC1`, the “activity change, negative = growth inhibition” value was -15.4%. In the case of `CC1CCCCN1CCCNc1ccc(C(CC(N)=O)NC(=O)c2ccccc2)cc1[N+](=O)[O-]` (stereo unspecified), the “activity change, negative = growth inhibition” value is 1.22%. With `O=C(O)c1ccc(N/N=C/c2ccc3ncccc3c2)cc1`, the “activity change, negative = growth inhibition” value was -3.17%. Same read-out and setting: the figure for `CCCCNC(=O)CCn1nc(-c2ccc(Cl)cc2)ccc1=O` is -2.25%; for `CCOC(=O)N1CCN(C(=O)CSc2ccc(Cl)cc2)CC1` it is -4.08%.

Take `CCOC(=O)c1csc(CCNC(=O)c2oc3c(Cl)cc(C)cc3c2C)n1`: the Potency was 20.6 µM (active).

In the case of `CSc1nc(-c2ccco2)nn1C(=O)c1ccccc1Cl`, the “activity change, negative = growth inhibition” value was -11.7%. In the case of `Cc1ccc2c(c1)N(C(=O)CCC(=O)NCc1cccnc1)CCO2`, the “activity change, negative = growth inhibition” value is -4.05%. Consider `COC(=O)C1[C@H]2SC(C)(C)C(C(=O)OC)N2C(=O)N1Cc1nc2ccccc2s1` (stereo partly specified), for which the “activity change, negative = growth inhibition” value was -3.96%. In the case of `COc1cccc(CNCc2ccc3c(c2)OCO3)c1`, the “activity change, negative = growth inhibition” value was -23.4%. On the same count and under the same terms, the figure for `Cc1cc(=O)n2nc(N3CCCC(C(=O)N4CCN(C)CC4)C3)sc2n1` (stereo unspecified) is -15.7%; for `O=[N+]([O-])c1ccc(C=NN=Cc2ccc([N+](=O)[O-])cc2)cc1` it is -11.9%; for `C=C(C)CNC(=O)c1ccc(OC2CCN(C(=O)COC)CC2)cc1` it is -11.9%.
